About 83,000 compounds went through this panel and 20% of them were active in at least one assay; those are over-represented in the sample as a whole.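 The test compound was applied at a single concentration to cells in 96-well plates for 48 hours, and percent growth was recorded.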 Unmarked numbers belong to inactive results. Calls of active or inactive are those of the source. How the source made its calls: active means growth percent below 10; inactive means the rest.
Tests used:
Experiment in all cases: NCI-60 one-dose screen, 48 h (100 = growth as untreated, 0 = no growth, -100 = all killed)
Settings in all cases: 10 µM
[1] = test system: K-562 leukemia
[2] = test system: MALME-3M melanoma
[3] = test system: MDA-MB-231 breast
[4] = test system: RXF 393 renal
[5] = test system: SF-268 CNS
[6] = test system: SF-295 CNS
[7] = test system: SF-539 CNS
[8] = test system: UACC-257 melanoma
[9] = test system: M14 melanoma
[10] = test system: DU-145 prostate

SMILES	growth [1]	growth [2]	growth [3]	growth [4]	growth [5]	growth [6]	growth [7]	growth [8]	growth [9]	growth [10]
O=[N+]([O-])c1cc[n+]([O-])c2ccccc12	0.325% (active)	-69% (active)	-45.1% (active)	-87.1% (active)	3.65% (active)	-17.7% (active)	-35% (active)	-47.1% (active)	-92.9% (active)	–
CN(C)CC1(N)C(=O)NC(=O)NC1=O	99.3%	108%	98.7%	101%	103%	98.8%	99%	87.4%	102%	–
O=C(CCl)Nc1ccc(Cl)cc1	19.4%	28%	46.7%	35.2%	41.9%	68.8%	105%	69.9%	47.1%	76.1%
COC1CC2C=C(C)/C=C/C=C/C(=O)NC(c3ccccc3)C/C=C/CCC(O)CC(=O)C2=C1O (stereo not drawn)	-52.2% (active)	-84.5% (active)	-74.8% (active)	-90.6% (active)	-78.3% (active)	-89.3% (active)	-99.4% (active)	–	-95.7% (active)	-85.6% (active)
Cc1ccc(NC(=O)CBr)cc1	70.8%	87.5%	95.1%	102%	104%	103%	111%	–	97.6%	105%
CC(Cc1ccc2c(c1)OCO2)NN (stereo not drawn)	82%	97.2%	104%	111%	100%	91%	91.9%	–	96.7%	113%
COc1ccccc1[As]=[As]c1ccccc1OC (stereo not drawn)	8.02% (active)	-72.8% (active)	-83.2% (active)	-99.5% (active)	-82.9% (active)	-86.4% (active)	-91.4% (active)	-95.5% (active)	-81.4% (active)	-89.9% (active)
[Cl][Sn]([c]1ccccc1)([c]1ccccc1)[c]1ccccc1	0.0368% (active)	-64% (active)	–	-81.5% (active)	-79.2% (active)	-62.1% (active)	-89.5% (active)	-93.9% (active)	-76% (active)	-84.3% (active)
COc1ccc(/C=C(\C)[N+](=O)[O-])cc1OC	-9.93% (active)	-72.2% (active)	77.9%	–	12%	69%	62.8%	-80.4% (active)	-41.9% (active)	18.6%

— PubChem BioAssay (NCI)
